Experimental data: ChEMBL document CHEMBL4888484, “Replenishing the malaria drug discovery pipeline: Screening and hit evaluation of the MMV Hit Generation Library 1 (HGL1) against asexual blood stage Plasmodium falciparum ,using a nano luciferase reporter read-out” (2022)
Several values for one entry are separate records, joined by “and”; a condition that tells them apart may be missing. Identical values can stand only once. In all, about 150,000 compounds went through this assay and about 540 (0.36%) showed an effect of 50% or more. Only a selection was taken, and strong results are over-represented in it overall.

Tested on: Plasmodium falciparum
Assay: Primary screen in NF54 nanoGlo assay, in single point, at 2uM, 72h; a lower Z score goes with more inhibition
Assay type: functional, Erythrocyte
Conditions: timepoint 72 hour

SMILES: Cc1ccc(S(=O)(=O)c2c(NS(=O)(=O)c3ccc(F)cc3)n(C[C@H]3CCCO3)c3nc4ccccc4nc23)cc1
- % Inhibition: 6%
- Z score: -0.71

SMILES: CN1C(=O)[C@@H]2CCCCN2c2ccc(C(=O)N3CCN(C(=O)c4ccco4)CC3)cc21
- % Inhibition: 1%
- Z score: -0.14

SMILES: CC(C)C(=O)NCCN(C)Cc1ccc(C#N)cc1Br
- % Inhibition: -19%
- Z score: 2.19

SMILES: CN1CCC(NCC[C@@H](Cc2ccccc2Cl)c2ccc(Cl)cc2)CC1
- % Inhibition: 72%
- Z score: -14.93

SMILES: O=C(c1ccccc1F)N1CCN(C(=O)c2nnn3c2CO[C@H](c2ccc(Cl)cc2)C3)CC1
- % Inhibition: -24%
- Z score: 2.19

SMILES: Cc1cccnc1[C@H](C)NC(=O)CNC(=O)N(C)C
- % Inhibition: -9%
- Z score: 1.68

SMILES: O=C1N[C@H]2C[C@@H](C(=O)NC[C@H]3O[C@H](CCOc4cc(-c5ccccc5)ccc41)CC[C@@H]3O)N(Cc1ccc3c(c1)OCO3)C2
- % Inhibition: 51%
- Z score: -1.36

SMILES: CCn1cnc2c(N3CCC[C@H](c4ccncc4)C3)ncnc21
- % Inhibition: 76%
- Z score: -10.16

SMILES: CCOc1ccc(C2c3[nH]c4ccccc4c3C[C@H]3C(=O)N(C4CCN(Cc5ccccc5)CC4)CC(=O)N23)cc1OC (some centres undefined)
- % Inhibition: 79%
- Z score: -7.03

SMILES: Cc1cccnc1CCNC(=O)N(C)[C@@H](C)c1ccncn1
- % Inhibition: -6%
- Z score: 1.12

SMILES: CNC(=O)[C@@H]1C[C@H](Oc2ccccc2)CN1S(C)(=O)=O
- % Inhibition: -12%
- Z score: 1.64

SMILES: Cc1nc(N2CCCC2C(=O)N2CCC(C(O)Cc3ccccc3)CC2)nc2ccccc12 (centres undefined)
- % Inhibition: -15%
- Z score: 1.71

SMILES: N[C@H]1C[C@H](c2cc(NCCCc3cccnc3)nc(C3CC3)n2)C1
- % Inhibition: 71%
- Z score: -7.09

SMILES: COc1ccc(Nc2nc(N3CCCC3)nc3c2cnn3C)cc1Cl
- % Inhibition: 27%
- Z score: -3.01

SMILES: NC1CC(c2cc(NCc3cccnc3)nc(C3CC3)n2)C1 (centres undefined)
- % Inhibition: 15%
- Z score: -2.04

SMILES: CO[C@H]1CN(C2CCN(C(=O)CCc3c[nH]c4ccccc34)CC2)C12CCOCC2
- % Inhibition: -2%
- Z score: 0.27

SMILES: CCOc1ccc(-c2nc(Cn3ccnn3)co2)cc1
- % Inhibition: -6%
- Z score: 1.08

SMILES: Cc1ccc2c(C(=O)N3CCCCC3)cc(-c3cncnc3)nc2c1C
- % Inhibition: 3%
- Z score: -0.37

SMILES: CC(=O)c1ccc(NC(=O)c2cc3n(n2)CCCO3)cc1
- % Inhibition: -7%
- Z score: 1.13

SMILES: COc1ccc([N+]2=C3CCCCN3C[C@]2(O)c2ccc(Cl)cc2)cc1
- % Inhibition (2 µM): 3% and -11%

SMILES: CC(Cc1ccccc1Cl)C(=O)NC1CCN(C(=O)Nc2ccccc2)C1 (centres undefined)
- % Inhibition: -1%
- Z score: 0.11

SMILES: C=C(C)C(=O)Nc1ccc(Cc2ccc(NC(=O)C(=C)C)c(O)c2)cc1O
- % Inhibition: 0%
- Z score: -0.04

SMILES: COCCN1CCC(CN(Cc2ccncc2)Cc2nc3ccc(F)cc3[nH]2)CC1
- % Inhibition: 0%
- Z score: 0.04

SMILES: COc1ccc(NC(=O)C2(N(Cc3ccccc3)C(=O)Cn3nnc4ccccc43)CCCCC2)cc1
- % Inhibition: 44%
- Z score: -1.28

SMILES: O=C(N[C@@H]1c2ccccc2OC[C@@H]1CO)[C@H](O)c1ccccc1
- % Inhibition: -2%
- Z score: 0.41

SMILES: O=C(c1cccc(C(=O)N2CCN(C(c3ccccc3)c3ccccc3)CC2)c1)N1CCN(C(c2ccccc2)c2ccccc2)CC1
- % Inhibition: 54%
- Z score: -11.5

SMILES: O=C(c1cccc(C#Cc2ccccc2)c1)N1CCN(C(c2ccccc2)c2ccccc2)CC1
- % Inhibition: -8%
- Z score: 1.42

SMILES: CC(C)(C)OC(=O)N1CCC1CN1CCCC(c2nnc(N)o2)C1 (centres undefined)
- % Inhibition: 32%
- Z score: -3.65

SMILES: O=C1Nc2ccc(F)cc2C12CCNC2c1ccc2c(c1)OCCO2 (centres undefined)
- % Inhibition: 31%
- Z score: -3.54

SMILES: CC(NCC1CS(=O)(=O)c2ccccc21)[C@@H]1C[C@H]1C1CC1 (some centres undefined)
- % Inhibition: -3%
- Z score: 0.41

SMILES: CC(C)(C)OC1CC(NCC(=O)NCC2CC2)C1(C)C (centres undefined)
- % Inhibition: -5%
- Z score: 0.8

SMILES: Cc1ccc(NC(=O)c2c(C)nc3sc(C(=O)NCc4ccccc4)c(N)c3c2-c2ccccc2Cl)c(C)c1
- % Inhibition: 90%
- Z score: -8.85

SMILES: C[C@H](Nc1ncc(C(F)(F)F)cc1Cl)C(N)=O
- % Inhibition: -10%
- Z score: 1.96

SMILES: Cn1nc2c(c1C(=O)NCc1csc(N)n1)CCCC2
- % Inhibition: 5%
- Z score: -0.77

SMILES: CCCCc1ccc(-n2c(NS(=O)(=O)c3ccc(Cl)cc3)c(S(=O)(=O)c3ccc(C)cc3)c3nc4ccccc4nc32)cc1
- % Inhibition: 4%
- Z score: -0.41

SMILES: COc1ccccc1NC(=O)C1C(=O)NC23CCCCC2C1c1ccccc1O3 (centres undefined)
- % Inhibition: -8%
- Z score: 1.04

SMILES: CCCc1cc(-c2nc(-c3ccc(-n4nc(C)cc4N)cc3)no2)n(C)n1
- % Inhibition: 71%
- Z score: -14.18

SMILES: Cc1ccccc1C(=O)N1C(C(=O)NC(C)c2ccccc2)COC12CCN(C(=O)CC(C)(C)C)CC2 (centres undefined)
- % Inhibition: -5%
- Z score: 0.47

SMILES: O=C(Nc1cccc2cccnc12)c1cscn1
- % Inhibition: 9%
- Z score: -1.21

SMILES: Cn1cccc1CNc1nnc([C@@H]2CCCO2)o1
- % Inhibition: -5%
- Z score: 0.81

SMILES: CCC(=O)Nc1c(S(=O)(=O)c2ccccc2)c2nc3ccccc3nc2n1[C@@H](C)c1ccccc1
- % Inhibition: -14%
- Z score: 1.29

SMILES: CNc1nc(Nc2ccc3c(c2)OCCO3)nc2ccccc12
- % Inhibition: 89%
- Z score: -16.08

SMILES: NC(=O)c1ncc(Br)cc1N1CCC[C@H](F)C1
- % Inhibition: -6%
- Z score: 0.95

SMILES: O=C(Nc1ccc2c(c1)OCO2)c1ccc(=O)n(Cc2ccc(Cl)cc2)c1
- % Inhibition: -15%
- Z score: 1.88

SMILES: O=C(Nc1ccccc1F)C1CCN(c2cc(C3CC3)ncn2)CC1
- % Inhibition: -16%
- Z score: 3.11

SMILES: c1ccc2[nH]c(C3CCN(c4nn5cnnc5c5ccccc45)CC3)nc2c1
- % Inhibition: -15%
- Z score: 2.33

SMILES: CC1CCC(O)(CS(=O)(=O)Cc2nccs2)CC1 (centres undefined)
- % Inhibition: -8%
- Z score: 1.13

SMILES: O=C(c1cccs1)N(Cc1ccccn1)c1nc2ccccc2s1
- % Inhibition: 4%
- Z score: -0.46

SMILES: Cc1ccc(C(=O)Nc2cccc(N3CCCCCC3)c2)c(=O)[nH]1
- % Inhibition: -12%
- Z score: 1.57

SMILES: C[C@H]1NC(=O)N(c2cccc(C#N)c2)C1=O
- % Inhibition: -4%
- Z score: 0.53

SMILES: O=C(CCc1cn(-c2ccccc2)nc1-c1ccc2c(c1)OCO2)NC[C@H]1CCCO1
- % Inhibition: 0%
- Z score: 0.04

SMILES: CCC1(N2CCOCC2)CCN(c2ncc(C(F)(F)F)s2)CC1
- % Inhibition: 12%
- Z score: -1.55

SMILES: Cn1ccnc1[C@@H]1CCCN1Cc1nccn1Cc1ccccc1
- % Inhibition: 50%
- Z score: -4.75

SMILES: CC(C)C(=O)Nc1ccc(-c2cc(-c3ccc(NC(=O)C(C)C)cc3)nc(-c3ccncc3)n2)cc1
- % Inhibition: 38%
- Z score: -10.15

SMILES: CCC(CC)N(Cc1ccc2c(c1)OCO2)C(=O)Cc1cccnc1
- % Inhibition: 23%
- Z score: -2.95

SMILES: COc1ccccc1CN1Cc2ccccc2O[C@@H](C)C1=O
- % Inhibition: -5%
- Z score: 0.61

SMILES: COCCCNC(=O)c1ccc(CN2C(=O)CCn3nccc32)cc1
- % Inhibition: 13%
- Z score: -1.46

SMILES: Cc1cnc(NC(=O)c2cccc3ccccc23)s1
- % Inhibition: -12%
- Z score: 2.18

SMILES: CC[C@H]1CN2C=NC(N3CCN(C(=O)Cc4ccccc4)CC3)=CC2=N1
- % Inhibition: 56%
- Z score: -2.27

SMILES: c1ccc2oc(-c3nc(C4CC4)n[nH]3)cc2c1
- % Inhibition: -12%
- Z score: 1.37

SMILES: CCCC1CCC(OC(=O)c2ccc(C(=O)OC3CCC(CCC)CC3)nc2)CC1 (centres undefined)
- % Inhibition: 74%
- Z score: -10.02

SMILES: O=C(c1nnn(-c2ccccc2Cl)c1-c1cccnc1)N1CCN(c2ccccc2)CC1
- % Inhibition: -8%
- Z score: 0.9

SMILES: Cn1nc(-c2nc(-c3ccc(F)cc3)no2)c2c1CCN(C(=O)c1cccc(Cl)c1)C2
- % Inhibition: 66%
- Z score: -7.55

SMILES: O=C1CCCN1[C@H]1CCCN(S(=O)(=O)CC2CCCCC2)CC1
- % Inhibition: -7%
- Z score: 1.12

SMILES: O=C(N[C@H]1CCc2ncccc2C1)c1cccc(B(O)O)c1
- % Inhibition: -4%
- Z score: 0.45

SMILES: CCOc1ccc(Nc2c3ccccc3nc3ccccc23)cc1
- % Inhibition: 81%
- Z score: -10.53

SMILES: Cc1ccc(CN2CCN(CC(=O)Nc3cc(C)on3)C(=O)C2=O)cc1
- % Inhibition: 0%
- Z score: -0.03

SMILES: O=C1CC[C@H](C(=O)N2CCCCO2)CN1CCN1CCOCC1
- % Inhibition: -15%
- Z score: 1.87

SMILES: CCOc1ccc2c(n1)CCN(C(=O)c1ccsc1)C2
- % Inhibition: 36%
- Z score: 1.41

SMILES: COc1ccc2c(c1)C(=O)N(Cc1ccccc1)C(=O)C2(C)C
- % Inhibition: -10%
- Z score: 1.06

SMILES: CC(C)(C)n1nc2nc(NCCN3CCCCC3)nc(-c3ccc(F)c(Cl)c3)c2c1N
- % Inhibition: 75%
- Z score: -7.01

SMILES: COc1ccc(C(=O)C[n+]2cc(-c3cccc(Br)c3)n(C)c2N)cc1
- % Inhibition: 3%
- Z score: -0.43

SMILES: O=C(NC[C@H](O)c1cccnc1)c1ncoc1C1CC1
- % Inhibition: -7%
- Z score: 0.94

SMILES: Cc1ccc(CS(=O)(=O)N2CCC3CCN(C)CC32)c(F)c1 (centres undefined)
- % Inhibition: -7%
- Z score: 1.13

SMILES: O=C(N[C@H]1CCc2cc(F)c(F)c(F)c21)N1CCn2ncnc2C1
- % Inhibition: -5%
- Z score: 1.12

SMILES: C[C@@H](CNc1nc(-c2ccccc2)nc2nc(-c3ccc(Cl)cc3)oc12)N1CCCCC1
- % Inhibition: 79%
- Z score: -10.9

SMILES: O=C(O)[C@H]1CCCN(C2CCN(Cc3ccccc3)CC2)C1
- % Inhibition: -13%
- Z score: 1.5

SMILES: CN1CC[C@@]2(CCC1=O)CN(c1ccnc3ccc(Cl)cc13)CCN2C
- % Inhibition: -4%
- Z score: 0.66

SMILES: C=CCOCC(O)CN(Cc1c(-c2ccccc2)noc1N1CCCCC1C)CC1CCCO1 (centres undefined)
- % Inhibition: 30%
- Z score: -0.88

SMILES: COC(=O)[C@H](CN)Oc1ccc(F)cc1
- % Inhibition: 2%
- Z score: -0.27
